D1 PAM – Potentiators of Human D1 Dopamine Receptor: qHTS | D(1A) dopamine receptor (Homo sapiens), P21728 | HEK293 TREx D1 cells, calcium flux, dopamine EC20 potentiation | potentiation, % at 10 µM | 360,000 tested, 0.036% active | AID 504651, 2011; in the data active means potentiation above about 30%; further: 0% is about no effect
Target sequence (P21728 whole entry, looked up): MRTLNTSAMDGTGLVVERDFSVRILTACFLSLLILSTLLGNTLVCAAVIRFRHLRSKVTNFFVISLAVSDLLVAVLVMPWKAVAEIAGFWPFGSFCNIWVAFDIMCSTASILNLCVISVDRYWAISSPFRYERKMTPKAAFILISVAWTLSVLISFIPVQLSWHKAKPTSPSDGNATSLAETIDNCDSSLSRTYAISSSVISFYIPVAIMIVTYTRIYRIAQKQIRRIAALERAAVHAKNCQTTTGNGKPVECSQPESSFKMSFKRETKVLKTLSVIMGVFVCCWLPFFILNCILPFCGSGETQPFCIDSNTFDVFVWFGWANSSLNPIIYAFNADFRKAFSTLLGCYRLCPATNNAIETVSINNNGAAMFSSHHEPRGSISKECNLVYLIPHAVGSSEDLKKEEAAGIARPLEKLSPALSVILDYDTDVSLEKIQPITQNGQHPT
D3 ag – qHTS of D3 Dopamine Receptor Agonist: qHTS; D(3) dopamine receptor (Homo sapiens), P35462; D3R DiscoveRx beta-arrestin cells, luminescence, 90 min; max activation, %; 410,000 tested, 0.58% active; AID 652048, 2013; in the data active means max activation above about 30%; further: 0% is about no effect
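Agonist-mode cell screen: cells plated at 1500/well and incubated overnight at 37 °C, then exposed to library compounds for 90 min at 37 °C. Detection reagent was added for 30–60 min at room temperature, and luminescence was read.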
D1 agonist – Allosteric Agonists of the Human D1 Dopamine Receptor: qHTS | 360,000 tested, 1% active | HEK293 T-REx D1 cells, calcium flux, agonist mode | D(1A) dopamine receptor (Homo sapiens), P21728 | activation, % at 2 µM; in the data active means activation above about 30%; further: 0% is about no effect
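Inducible HEK293 T-REx D1 cells, force-coupled to calcium signalling, were plated at 4000 cells/well with tetracycline and held overnight at 30 C. After no-wash calcium dye loading, compound-evoked calcium rise over 180 s flagged agonists.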
DRD3 antagonist – qHTS of D3 Dopamine Receptor Antagonist: qHTS; D3R cells, DiscoveRx beta-arrestin luminescence, antagonist mode; stronger effect = lower value; D(3) dopamine receptor (Homo sapiens), P35462; 360,000 tested, 2.5% active; max response, negative = inhibition, %; AID 652054, 2013; in the data active means max response below about -50%; inconclusive means no clear call, values can overlap the other calls; further: on the % scale 0 is the no-effect control and ±100 the full control effect
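Cells plated overnight at 1500 cells/well, then exposed to library compounds with dopamine controls for 90 minutes at 37 degrees C. DiscoveRx reagent added for 30–60 minutes at room temperature; luminescence read, quantitative HTS format.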
D1 antagonist – Antagonist of Human D 1 Dopamine Receptor: qHTS; activity change, negative = inhibition, % at 10 µM; 360,000 tested, 3.2% active; HEK293 TREx D1 cells, calcium flux, dopamine EC80; stronger effect = lower value; D(1A) dopamine receptor (Homo sapiens), P21728; in the data active means activity change below about -30%; further: on the % scale 0 is the no-effect control and ±100 the full control effect
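Allosteric or orthosteric antagonism assessed as attenuation of the calcium response to EC80 dopamine, added 180 s after compound, in induced HEK293 Trex D1 cells loaded with no-wash calcium dye.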
Active calls of the source: *; ! = not active in a repeat. Sampled rows, rich in hits. Any-hit rate of the full collection: about 6%.

O=C(CN1C(=O)c2cccnc2Oc2ccc(Cl)cc21)Nc1cccc(C(F)(F)F)c1 was read as D1 PAM 4.8, D3 ag 0.6, D1 agonist 1.8 and D1 antagonist 17.7.
`Cn1nnc(NC(=S)NC(=O)Cc2ccccc2)n1` gave D1 PAM 4.8, D3 ag -12.4, D1 agonist 1.6, DRD3 antagonist -63.8* and D1 antagonist -5.7.
`Cc1ccc(NC(=O)c2cc(-c3ccc(Br)s3)nc3ccccc23)cc1F` gave D1 PAM 1.4, D3 ag -13.9, D1 agonist 8.5 and D1 antagonist -10.1.
O=C(O)c1ccc(CN2C(=O)c3cccc4c([N+](=O)[O-])ccc(c34)C2=O)cc1 was read as D1 PAM -1.9, D3 ag 2.1, D1 agonist 34.1*, DRD3 antagonist -29.4 and D1 antagonist 1.5.
For Cc1ccc(Nc2nc(=O)c3cccnc3s2)cc1 the results were D1 PAM -1.6, D3 ag -14.6, D1 agonist 1.3, DRD3 antagonist -102.4* and D1 antagonist -7.8.
`COc1ccc(CCNc2nccn(-c3ccc(C)c(C)c3)c2=O)cc1OC` gave D1 PAM -4.4, D3 ag 6.5, D1 agonist 4.5 and D1 antagonist -44.4*.
For O=C(c1ccc(Cl)cc1)C(CN1CCCCC1)c1ccccc1 (stereo not drawn) the results were D1 PAM -4.1, D3 ag -26.1, D1 agonist 0.0, DRD3 antagonist -72.7* and D1 antagonist -16.1.
`COc1ccccc1/C=N/NC(=O)CC(=O)Nc1ccc(Cl)c(Cl)c1` gave D1 PAM -4.5, D3 ag -1.9, D1 agonist 0.1, DRD3 antagonist -65.0* and D1 antagonist 47.9.
Cc1ccc(OCC(=O)Nc2cc(C)on2)c([N+](=O)[O-])n1 was read as D1 PAM 4.6, D3 ag 1.9, D1 agonist 1.0, DRD3 antagonist -3.1 and D1 antagonist 4.5.
c1ccc(CCCCNCC2COc3ccccc3O2)cc1 (stereo not drawn) was read as D1 PAM -3.8, D3 ag -7.8, D1 agonist 9.6, DRD3 antagonist -91.4* and D1 antagonist -8.2.
Screening CCn1c(Cc2cccs2)nnc1SCC(=O)NC1CC1 returned D1 PAM 1.2, D3 ag 5.2, D1 agonist -0.2, DRD3 antagonist -3.5 and D1 antagonist 10.3.
Screening CCOc1cc(C(=S)N2CCCC2)ccc1OCC(=O)Nc1c(C)cc(C)cc1C returned D1 PAM 3.5, D3 ag -17.2, D1 agonist 0.3, DRD3 antagonist -54.7* and D1 antagonist 11.2.
Screening CCOC(=O)c1ccccc1NC(=O)N1CC(C)Oc2ccc(C)cc21 (stereo not drawn) returned D1 PAM 2.0, D3 ag 0.2, D1 agonist 0.4 and D1 antagonist 0.4.
Nc1n[nH]c(N)c1N=Nc1ccccc1F was read as D1 PAM 0.8, D3 ag 4.0, D1 agonist 0.3, DRD3 antagonist -15.7 and D1 antagonist -34.9*.
`Brc1cccc(-c2nc3ccc(Br)cn3c2Cc2ccccc2)c1` gave D3 ag 0.7 and DRD3 antagonist 7.9.
For Cc1ccc(-c2nn(-c3ccccc3)cc2/C=N/NC(=O)c2ccc(Br)o2)cc1 the results were D1 PAM -10.8, D3 ag 38.8*, D1 agonist 3.8, DRD3 antagonist 0.8 and D1 antagonist -19.0.
For COC(=O)C[C@H]1C=C[C@H](NC(=O)Nc2ccccc2F)[C@@H](CO)O1 the results were D3 ag 1.8 and DRD3 antagonist 2.9.
`Cc1c2cc(O)c(=O)cc-2oc2cc(O)c(O)cc12` gave D1 PAM -3.1, D3 ag 3.7, D1 agonist 33.8*!, DRD3 antagonist -10.9 and D1 antagonist -3.8.
COc1cccc(NC(=O)C(=O)N/N=C/c2cc(C)n(-c3ccc(Cl)c(Cl)c3)c2C)c1 was read as D1 PAM 0.7, D3 ag -9.0, D1 agonist 3.0, DRD3 antagonist -93.6* and D1 antagonist -11.1.
`COc1cc(OC)nc(Nc2nc(C(N)Cc3ccc(Cl)cc3)cs2)n1` (stereo not drawn) gave D3 ag 1.7 and DRD3 antagonist -0.9.
Screening NC(=O)c1ccc(N2CCN(c3ccccc3O)CC2)c([N+](=O)[O-])c1 returned D1 PAM -9.3, D3 ag 5.6, D1 agonist 19.2, DRD3 antagonist 7.5 and D1 antagonist -56.2*.
`Cc1ccc2c(c1)N(C(=O)C1CCN(S(=O)(=O)c3c(C)noc3/C=C/c3ccccc3F)CC1)CCO2` gave D1 PAM -0.1, D3 ag 1.3, D1 agonist 10.1 and D1 antagonist -38.6*.
`O=C(Nc1nc2n(n1)C(c1ccc(F)cc1)C=C(c1ccccc1)N2)c1cccc([N+](=O)[O-])c1` (stereo not drawn) gave D1 PAM 1.0, D3 ag 3.9, D1 agonist 4.6 and D1 antagonist -9.6.
`O=c1cc(C(F)(F)F)c2sc(N3CCCCC3)nc2[nH]1` gave D1 PAM 3.0, D3 ag 2.3, D1 agonist 6.4, DRD3 antagonist -57.4* and D1 antagonist -1.6.
`O=C(Cc1ccc(Br)cc1)Nc1ncc([N+](=O)[O-])s1` gave D1 PAM -1.9, D3 ag 5.6, D1 agonist 21.1, DRD3 antagonist 13.1 and D1 antagonist -25.2.
For CCCCNC(=O)C1C(c2ccc(C(F)(F)F)cc2)=Nc2ccccc2N1C(=O)c1cccc2ccccc12 (stereo not drawn) the results were D3 ag -3.8 and DRD3 antagonist 3.3.
For COc1ccc(C2CC(Cn3cc(C#N)c(=O)n(C)c3=O)ON2C)cc1 (stereo not drawn) the results were D1 PAM -7.8, D3 ag -1.6, D1 agonist -0.1, DRD3 antagonist -11.3 and D1 antagonist -33.6*.
`CCCc1ccc(OC(=O)CSc2nnc(-c3cccs3)o2)cc1` gave D1 PAM 1.6, D3 ag 9.0, D1 agonist 1.6 and D1 antagonist 5.5.
`Cc1nn2c(=O)cc(COC(=O)c3ccc(NC(=O)CCc4ccccc4)cc3)nc2s1` gave D1 PAM 0.8, D3 ag 9.7, D1 agonist 2.1 and D1 antagonist 2.3.

High-throughput results as filed in PubChem BioAssay.
